The values below come from PMC7862700, “An all-to-all approach to the identification of sequence-specific readers for epigenetic DNA modifications on cytosine”.

What all share (assay): DAPPL (digital affinity profiling via proximity ligation, sequencing); 10 mM Tris-HCl pH 7.5, 50 mM NaCl, 1 mM DTT, 4% glycerol, room temperature, 30 min; GST-TFs on glutathione beads, 16-mer random dsDNA library, 0.1% formaldehyde crosslink after washing; high values mean tight binding
What all share (conditions): protein: recombinant; tags: N-terminal GST; dsDNA, one strand shown

One experiment deals with T1, FLI1 (Homo sapiens, UniProt Q01543 1-452).
T1 sequence: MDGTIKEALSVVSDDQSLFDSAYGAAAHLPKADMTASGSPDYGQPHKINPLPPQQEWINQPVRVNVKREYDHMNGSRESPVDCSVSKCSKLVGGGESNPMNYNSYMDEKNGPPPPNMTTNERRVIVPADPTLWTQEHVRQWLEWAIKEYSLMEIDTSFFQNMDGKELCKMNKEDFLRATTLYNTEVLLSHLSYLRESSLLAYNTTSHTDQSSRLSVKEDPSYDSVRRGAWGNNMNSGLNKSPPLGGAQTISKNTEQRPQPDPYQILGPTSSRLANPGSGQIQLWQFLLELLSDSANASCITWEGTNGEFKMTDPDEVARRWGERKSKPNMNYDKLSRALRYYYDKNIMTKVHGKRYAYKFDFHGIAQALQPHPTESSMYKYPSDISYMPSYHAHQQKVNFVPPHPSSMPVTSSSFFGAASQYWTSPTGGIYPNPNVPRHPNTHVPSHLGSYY
In short, it runs like this: (§1)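 Sequencing on an Illumina NextSeq500 followed washing, crosslinking with 0.1% formaldehyde, proximity ligation (BsaI/T4 ligase, 1 h, 37 °C) and PCR amplification of pools that had been incubated for 30 min at room temperature with 200 nmole of a random double-stranded 16-mer DNA library in Tris/NaCl/DTT/glycerol buffer. Each pool held DNA-barcoded human transcription factors, expressed in yeast as GST fusions and captured on glutathione beads, plus a tag-only sample. Binding signal is a hexamer's read frequency for a factor divided by its frequency in the tag-only sample.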

A further experiment has as its target T2, ELK1 (Homo sapiens, UniProt P19419 1-428).
T2 sequence: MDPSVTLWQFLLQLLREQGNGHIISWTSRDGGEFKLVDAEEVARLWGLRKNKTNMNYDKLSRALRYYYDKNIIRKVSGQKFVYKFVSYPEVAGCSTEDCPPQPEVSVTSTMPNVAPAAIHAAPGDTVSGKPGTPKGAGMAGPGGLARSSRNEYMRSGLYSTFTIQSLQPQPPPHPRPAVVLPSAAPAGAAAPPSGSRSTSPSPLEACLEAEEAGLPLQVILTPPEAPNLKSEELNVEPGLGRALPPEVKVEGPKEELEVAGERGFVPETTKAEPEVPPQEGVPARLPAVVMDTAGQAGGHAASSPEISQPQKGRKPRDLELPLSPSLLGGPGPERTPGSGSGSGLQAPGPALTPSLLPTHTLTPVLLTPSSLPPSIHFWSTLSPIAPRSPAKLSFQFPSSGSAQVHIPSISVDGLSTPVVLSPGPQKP
Put shortly: as §1

Another experiment addresses T3, GABPA (Homo sapiens, UniProt Q06546 1-454).
T3 sequence: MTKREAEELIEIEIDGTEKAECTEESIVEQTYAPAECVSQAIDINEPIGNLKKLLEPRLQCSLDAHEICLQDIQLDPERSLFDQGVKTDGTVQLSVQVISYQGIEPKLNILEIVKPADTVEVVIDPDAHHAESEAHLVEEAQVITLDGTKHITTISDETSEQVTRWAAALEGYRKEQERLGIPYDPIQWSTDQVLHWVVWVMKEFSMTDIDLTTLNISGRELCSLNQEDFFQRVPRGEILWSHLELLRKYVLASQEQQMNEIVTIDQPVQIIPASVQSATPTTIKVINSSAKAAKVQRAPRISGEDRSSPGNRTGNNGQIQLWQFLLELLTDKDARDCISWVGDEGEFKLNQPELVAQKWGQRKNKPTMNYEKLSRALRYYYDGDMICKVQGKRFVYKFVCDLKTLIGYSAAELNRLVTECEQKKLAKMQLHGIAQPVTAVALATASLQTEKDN
In short, it runs like this: as §1

A further experiment deals with T4, ERG (Homo sapiens, UniProt P11308 1-479).
T4 sequence: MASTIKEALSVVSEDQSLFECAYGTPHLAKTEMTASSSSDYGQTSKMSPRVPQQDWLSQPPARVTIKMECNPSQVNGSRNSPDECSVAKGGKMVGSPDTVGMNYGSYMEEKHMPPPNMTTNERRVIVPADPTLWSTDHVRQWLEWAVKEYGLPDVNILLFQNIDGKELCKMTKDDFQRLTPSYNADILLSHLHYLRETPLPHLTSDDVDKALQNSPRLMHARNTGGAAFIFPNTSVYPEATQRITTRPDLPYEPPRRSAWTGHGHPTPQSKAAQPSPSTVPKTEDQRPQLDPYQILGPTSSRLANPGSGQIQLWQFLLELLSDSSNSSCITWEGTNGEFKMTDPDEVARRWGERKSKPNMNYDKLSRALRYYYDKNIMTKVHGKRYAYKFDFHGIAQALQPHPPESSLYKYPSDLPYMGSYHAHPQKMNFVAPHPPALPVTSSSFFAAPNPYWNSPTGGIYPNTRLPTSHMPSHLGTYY
In short, it runs like this:
as §1

The target of another experiment is ELF1 (Homo sapiens, UniProt P32519 1-619). Put shortly:
as §1

A further experiment has as its target T5, EHF (Homo sapiens, UniProt Q9NZC4 1-300).
T5 sequence: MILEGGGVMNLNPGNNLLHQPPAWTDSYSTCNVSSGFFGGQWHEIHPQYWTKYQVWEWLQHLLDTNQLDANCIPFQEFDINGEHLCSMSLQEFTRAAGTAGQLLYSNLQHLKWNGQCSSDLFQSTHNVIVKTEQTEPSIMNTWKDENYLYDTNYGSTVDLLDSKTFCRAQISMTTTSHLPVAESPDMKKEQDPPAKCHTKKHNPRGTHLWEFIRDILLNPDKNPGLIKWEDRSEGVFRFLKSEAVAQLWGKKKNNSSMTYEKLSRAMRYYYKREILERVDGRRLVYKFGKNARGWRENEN
Put shortly:
as §1

The next experiment concerns the target SPI1 (Homo sapiens, UniProt P17947 1-270). Put shortly:
as §1

Another experiment deals with SPIB (Homo sapiens, UniProt Q01892 1-262). In short, it runs like this: as §1
Chain of SPIB (Q01892 whole entry): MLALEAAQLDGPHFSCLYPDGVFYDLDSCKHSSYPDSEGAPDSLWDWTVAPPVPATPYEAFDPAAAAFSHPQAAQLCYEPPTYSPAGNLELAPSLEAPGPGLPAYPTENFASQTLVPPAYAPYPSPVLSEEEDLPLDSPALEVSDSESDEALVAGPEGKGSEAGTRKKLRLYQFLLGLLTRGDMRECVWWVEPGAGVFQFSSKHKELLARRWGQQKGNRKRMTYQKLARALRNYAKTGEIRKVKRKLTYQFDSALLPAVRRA
Another experiment deals with T6, ELK3 (Homo sapiens, UniProt P41970 1-407).
T6 sequence: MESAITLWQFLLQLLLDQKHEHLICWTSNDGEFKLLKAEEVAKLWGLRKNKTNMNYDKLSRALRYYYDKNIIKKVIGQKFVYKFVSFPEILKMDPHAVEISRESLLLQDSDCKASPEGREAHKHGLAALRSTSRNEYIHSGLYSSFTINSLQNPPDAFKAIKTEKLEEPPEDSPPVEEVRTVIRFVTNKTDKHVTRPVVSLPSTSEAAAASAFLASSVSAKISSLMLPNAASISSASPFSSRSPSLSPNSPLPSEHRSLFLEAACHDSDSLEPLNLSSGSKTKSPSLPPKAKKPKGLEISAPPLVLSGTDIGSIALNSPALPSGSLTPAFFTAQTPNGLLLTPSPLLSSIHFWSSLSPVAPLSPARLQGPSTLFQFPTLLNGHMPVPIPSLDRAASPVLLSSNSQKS
In short, it runs like this:
as §1

Chain of ELF1 (P32519 whole entry): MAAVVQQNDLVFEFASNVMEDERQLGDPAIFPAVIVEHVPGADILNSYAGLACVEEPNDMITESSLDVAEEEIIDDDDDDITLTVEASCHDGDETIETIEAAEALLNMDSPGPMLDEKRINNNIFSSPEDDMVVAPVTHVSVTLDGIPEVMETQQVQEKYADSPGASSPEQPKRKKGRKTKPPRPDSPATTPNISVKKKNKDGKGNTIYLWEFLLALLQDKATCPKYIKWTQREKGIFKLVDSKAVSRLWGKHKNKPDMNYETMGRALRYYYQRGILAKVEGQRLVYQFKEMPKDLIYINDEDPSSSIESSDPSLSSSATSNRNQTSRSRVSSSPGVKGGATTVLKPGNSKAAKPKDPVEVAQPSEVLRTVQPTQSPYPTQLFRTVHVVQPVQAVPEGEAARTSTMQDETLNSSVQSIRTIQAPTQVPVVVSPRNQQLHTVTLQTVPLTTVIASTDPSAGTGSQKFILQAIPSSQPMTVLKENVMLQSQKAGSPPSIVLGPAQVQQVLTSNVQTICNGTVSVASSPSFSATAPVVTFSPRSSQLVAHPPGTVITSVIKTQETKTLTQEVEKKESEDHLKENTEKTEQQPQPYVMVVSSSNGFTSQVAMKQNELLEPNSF

In the case of GTCTCC, the binding signal is 1.45 fold enrichment (6-mer frequency, TF over GST control) with FLI1; 1.5 fold enrichment (6-mer frequency, TF over GST control) in the experiment with ELK1; 1.52 fold enrichment (6-mer frequency, TF over GST control) with GABPA; 1.26 fold enrichment (6-mer frequency, TF over GST control) with ERG; 1.39 fold enrichment (6-mer frequency, TF over GST control) in the experiment with ELF1; 1.4 fold enrichment (6-mer frequency, TF over GST control) with EHF. For the same sequence, the binding signal with SPI1 was 1.52 fold enrichment (6-mer frequency, TF over GST control); with SPIB, 1.43 fold enrichment (6-mer frequency, TF over GST control); in the experiment with ELK3, 1.56 fold enrichment (6-mer frequency, TF over GST control).
Take AAACTA: the binding signal is 1.17 fold enrichment (6-mer frequency, TF over GST control) with FLI1; 1.23 fold enrichment (6-mer frequency, TF over GST control) in the experiment with ELK1; 1.23 fold enrichment (6-mer frequency, TF over GST control) with GABPA; 1.23 fold enrichment (6-mer frequency, TF over GST control) in the experiment with ERG; 1.27 fold enrichment (6-mer frequency, TF over GST control) in the experiment with ELF1; 1.32 fold enrichment (6-mer frequency, TF over GST control) with EHF. Moreover, the binding signal with SPI1 was 1.22 fold enrichment (6-mer frequency, TF over GST control); in the experiment with SPIB it was 1.22 fold enrichment (6-mer frequency, TF over GST control); in the experiment with ELK3 it was 1.34 fold enrichment (6-mer frequency, TF over GST control).
Regarding CTTCAT, the binding signal with FLI1 was 1.6 fold enrichment (6-mer frequency, TF over GST control); with ELK1, 1.45 fold enrichment (6-mer frequency, TF over GST control); with GABPA, 1.45 fold enrichment (6-mer frequency, TF over GST control); in the experiment with ERG, 1.4 fold enrichment (6-mer frequency, TF over GST control); with ELF1, 1.52 fold enrichment (6-mer frequency, TF over GST control); with EHF, 1.31 fold enrichment (6-mer frequency, TF over GST control). Also, the binding signal is 1.49 fold enrichment (6-mer frequency, TF over GST control) with SPI1; 1.48 fold enrichment (6-mer frequency, TF over GST control) with SPIB; 1.38 fold enrichment (6-mer frequency, TF over GST control) in the experiment with ELK3.
Take TTCGCC: the binding signal was 1.26 fold enrichment (6-mer frequency, TF over GST control) with FLI1; 1.28 fold enrichment (6-mer frequency, TF over GST control) in the experiment with ELK1; 1.2 fold enrichment (6-mer frequency, TF over GST control) with GABPA; 1.15 fold enrichment (6-mer frequency, TF over GST control) in the experiment with ERG; 1.15 fold enrichment (6-mer frequency, TF over GST control) with ELF1; 1.11 fold enrichment (6-mer frequency, TF over GST control) with EHF. The binding signal with SPI1 was 1.1 fold enrichment (6-mer frequency, TF over GST control); in the experiment with SPIB, 1.14 fold enrichment (6-mer frequency, TF over GST control); with ELK3, 1.08 fold enrichment (6-mer frequency, TF over GST control).
TCACCA: the binding signal in the experiment with FLI1 was 1.18 fold enrichment (6-mer frequency, TF over GST control); in the experiment with ELK1 it was 1.23 fold enrichment (6-mer frequency, TF over GST control); in the experiment with GABPA, 1.12 fold enrichment (6-mer frequency, TF over GST control); in the experiment with ERG, 1.14 fold enrichment (6-mer frequency, TF over GST control); in the experiment with ELF1, 1.18 fold enrichment (6-mer frequency, TF over GST control); in the experiment with EHF, 1.06 fold enrichment (6-mer frequency, TF over GST control). The binding signal with SPI1 is 1.21 fold enrichment (6-mer frequency, TF over GST control); in the experiment with SPIB, 1.2 fold enrichment (6-mer frequency, TF over GST control); with ELK3 it was 1.22 fold enrichment (6-mer frequency, TF over GST control).
Consider TATCCA, for which the binding signal was 1.3 fold enrichment (6-mer frequency, TF over GST control) with FLI1; 1.36 fold enrichment (6-mer frequency, TF over GST control) with ELK1; 1.3 fold enrichment (6-mer frequency, TF over GST control) in the experiment with GABPA; 1.22 fold enrichment (6-mer frequency, TF over GST control) with ERG; 1.29 fold enrichment (6-mer frequency, TF over GST control) in the experiment with ELF1; 1.26 fold enrichment (6-mer frequency, TF over GST control) with EHF. The binding signal in the experiment with SPI1 is 1.27 fold enrichment (6-mer frequency, TF over GST control); with SPIB, 1.36 fold enrichment (6-mer frequency, TF over GST control); in the experiment with ELK3 it was 1.37 fold enrichment (6-mer frequency, TF over GST control).
Turning to ATCCCC, the binding signal is 1.47 fold enrichment (6-mer frequency, TF over GST control) in the experiment with FLI1; 1.46 fold enrichment (6-mer frequency, TF over GST control) in the experiment with ELK1; 1.35 fold enrichment (6-mer frequency, TF over GST control) in the experiment with GABPA; 1.52 fold enrichment (6-mer frequency, TF over GST control) with ERG; 1.5 fold enrichment (6-mer frequency, TF over GST control) with ELF1; 1.46 fold enrichment (6-mer frequency, TF over GST control) with EHF. The binding signal is 1.39 fold enrichment (6-mer frequency, TF over GST control) in the experiment with SPI1; 1.39 fold enrichment (6-mer frequency, TF over GST control) in the experiment with SPIB; 1.2 fold enrichment (6-mer frequency, TF over GST control) with ELK3.
